# Test results taken from the supplement of paper PMC6555819.
# What was measured:
# Test in all cases: PBM binding z-score (relative to random genomic background probes); higher = stronger binding; sequences stand for … in GC…GCGATTGACAGCGTAGAATGAAGG
# [1] = system: PPARg:RXRa DBDmut IVT, anti-RXR (DBD mutation: RXRa K156A/R161A, NR concentration 270 nM, RXRa partner concentration 90 nM)
# In short: (§1)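 On custom Agilent 4×180K arrays, double-stranded probes with 34-nt variable regions carried direct-repeat seeds, single-nucleotide variants, half-site ablations or random human genomic background. Ligand-free nuclear receptor dimers were applied for 1 h, and binding was read with antibodies against each partner (one per run). Binding z-scores come from regression-normalized fluorescence, with the random background probes as reference.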
# [2] = system: PPARg:RXRa IVT, anti-PPARg (NR concentration 270 nM, RXRa partner concentration 90 nM)
# In short: as §1
# [3] = system: PPARg DBDmut:RXRa IVT, anti-PPARg (DBD mutation: PPARg1 K132A/R137A, NR concentration 270 nM, RXRa partner concentration 90 nM)
# In short: as §1
# [4] = system: PPARg DBDmut IVT, anti-PPARg (DBD mutation: PPARg1 K132A/R137A, NR concentration 270 nM)
# In short: as §1
# [5] = system: PPARg homodimer (NR concentration 180 nM)
# In short: as §1
# [6] = system: PXR:RXRa (NR concentration 270 nM, RXRa partner concentration 90 nM)
# In short: as §1
# [7] = system: PXR homodimer (NR concentration 270 nM)
# In short: as §1
# [8] = system: RARa:RXR (NR concentration 270 nM, RXRa partner concentration 90 nM)
# In short: as §1
# [9] = system: RARa homodimer (NR concentration 270 nM)
# In short: as §1
# [10] = system: RARb:RXRa (NR concentration 270 nM, RXRa partner concentration 90 nM)
# In short: as §1
Sequence,PBM binding z-score [1],PBM binding z-score [2],PBM binding z-score [3],PBM binding z-score [4],PBM binding z-score [5],PBM binding z-score [6],PBM binding z-score [7],PBM binding z-score [8],PBM binding z-score [9],PBM binding z-score [10]
CCTAGCAGGCCGATCTGGGTCACTCAAGGCTTGA,2.8,4.02,-0.802,-1.18,0.337,0.634,-0.34,1.27,-0.893,1.06
CCTATTGGGCCAAGGTCATTGATCAGTCAAAGCA,1.98,2.52,-0.54,0.103,2.09,3.72,1.21,3.94,0.101,3.33
TCTGCTAGGTCAACGATGGTCAGCTCATCTGCTA,4,4.36,2.19,-0.236,1.9,1.71,-1.45,2.37,-0.783,4.05
ATATGTAGGTTAAGGGTCATTCGGGTTGGTTCGC,7.7,8.1,6.59,4.92,8.66,6.02,3.75,6.67,3.12,3.43
ACAGACAGGTGATTGAAGGTAACTCAGCTGGACG,0.234,0.403,-0.375,-0.0689,0.449,-0.285,-0.239,0.452,-0.476,0.303
GATACAGGGTCAGCTAGAGGCCAGATTATGGAAA,0.866,2.23,0.547,-0.0092,1.91,3.24,-0.0885,4.03,0.518,4.12
CAACCTAGGTCAGGGCCAGTATAGGAGGAACGTT,2.7,3.26,0.0736,0.168,1.57,0.478,-0.518,1.45,0.172,3.51
TCTAGCAGGCCAGAGGGTCACTCAGGAGGTACGG,1.15,0.889,-0.476,-0.637,0.195,1.35,-0.32,2.12,-0.425,2.28
TCATGTAGGTAAACAGGTGAAAGTCCGTAAGTTA,4.93,5.27,0.599,0.663,1.08,0.463,0.296,0.664,0.834,0.451
AGTCAAAGTTCAGGACCAGGTAACGTAAAGCACG,-0.279,1.91,0.221,0.246,1.9,2.47,1.19,2.67,0.885,4.37
ATGTGTAGGTTAAGGGTCATTCAGGTTGGTTCGC,3.87,5.47,1.46,1.87,4.52,5.44,4.53,6.37,3.77,3.91
ATCTCTAGGTAAGACTCAGTTCAGTGAAGAACGC,1.86,0.996,1.18,1.16,1.11,1.04,1.31,0.197,0.948,0.386
CAAACTCGGTCACGAAAGGTCAAAGTCGAATGAC,5.23,5.86,1.31,0.821,7.09,6.39,2.67,6.96,4.39,5.02
CTACCAAGGTGAACTAGGTCGTTGATTACTATTC,3.53,3.8,0.391,0.182,0.824,1.4,0.424,1.61,0.0789,1.97
TCTTGTAGATCAACAGGAGGTTACGAAAGATCGA,1.67,1.04,0.791,0.725,0.494,0.945,0.0297,1.38,-0.191,0.551
TGAATGAGGTTAAAGATCAGGGTACGTGGCGTCG,2.05,3.93,1.21,0.291,1.09,2.14,-0.073,3.31,-0.532,2.21
CAAACTAGGTCAAAGGTCAAATTCGAGCCAACCA,8.73,9.36,7.2,6.6,8.4,7.16,1.57,8.86,3.32,5.62
ATCGAAAGGTCGAGGTGACTATAGAGAAAGGGAA,0.438,2.86,1.24,0.771,1.35,2.56,0.185,3.53,0.636,4.21
CGTCCAAGGTCAGTGCTAGGTCAGTGAAAGCATT,2.24,2.77,-0.328,-1.29,3.27,3.4,0.647,4.37,0.898,4.79
GCTTGTAGATCACGGTTAAGAAAGACTAAGCTAA,2.32,1.04,-0.32,-0.283,0.0431,-0.49,-0.193,-0.247,0.0308,-0.178
ATCTCTAGGCAAGACTCAGTTCAGTGAAGAACGC,0.117,-0.103,0.0484,-0.188,0.522,0.202,0.453,-0.255,-0.0609,-0.159
CCTTACGGGTCACTCCAGGTTAAAGCATCGGAGT,2.31,3.73,-0.0185,-0.224,2.3,5.3,0.114,4.1,0.271,3.67
CCGACTGGGGCAGAAAGGTCACCATACCATCCGG,1.91,3.29,-0.398,-0.64,4.46,5.07,0.611,6.06,2.92,4.39
ATATGTAGGTTAGCTGGGGACATTCAGACTAGGC,6.96,6.07,2.18,1.88,1.9,2.92,0.356,1.71,1.2,1.22
